Where a name gives a salt, the structure may show the parent alone.

For this experiment, the system named is Saccharomyces cerevisiae BY4741 SeMeCo community. As to the kind of experiment: z-score of subpopulation abundance vs DMSO median, subpopulation auxotrophic for M; higher = larger share of this subpopulation than in DMSO controls. As to conditions: 10 µM; 24 h; SM minimal medium; subpopulation (auxotrophy): M. On the procedure: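 Fluorescent four-plasmid SeMeCo (self-establishing metabolically cooperating S. cerevisiae BY4741 community; plasmids pH-mRuby2, pL-mWasabi, pU-eCFP, pM-TagRFP657) was grown 24 h in minimal SM medium with each Selleck FDA-approved drug at 10 µM in 384-well plates. Cells were fixed and imaged by high-content confocal microscopy. For each auxotrophic subpopulation (and the prototroph), a z-score gives the deviation from the DMSO vehicle-control population median.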
With `CN(C)[C@@H]1C(=O)C(C(N)=O)=C(O)[C@@]2(O)C(=O)C3=C(O)c4c(O)cccc4[C@@](C)(O)[C@H]3C[C@@H]12` [Tetracycline HCl], the “z-score of subpopulation abundance” value was -0.05. With `COC(=O)C1=CCCN(C)C1` [Arecoline HBr], the “z-score of subpopulation abundance” value is 0.3. Take `CN(C)C(=O)Oc1cccc([N+](C)(C)C)c1` [Neostigmine Bromide]: the “z-score of subpopulation abundance” value is 0.29. Turning to `Oc1cc(Cl)ccc1Oc1ccc(Cl)cc1Cl` [Triclosan], the “z-score of subpopulation abundance” value was -4.35. As to `Nc1ccncc1` [4-Aminopyridine], the “z-score of subpopulation abundance” value stood at 0.04. Take `COc1ccc2[nH]cc(CCN)c2c1` [5-Methoxytryptamine]: the “z-score of subpopulation abundance” value came out at 0.64. The value for `Nc1nc(N)nc(NC2CC2)n1` [Cyromazine] was 0.95; that for `CC[C@H]1CN2CC[C@]3(C(=O)Nc4ccccc43)[C@@H]2C[C@@H]1/C(=C\OC)C(=O)OC` [Rhynchophylline] was -0.68. As for `C[N+]12CCC(CC1)C(OC(=O)C(O)(c1ccccc1)c1ccccc1)C2` (centres undefined) [Clidinium Bromide], the “z-score of subpopulation abundance” value was -0.85. For `CCOC(=O)Nc1ccc(NCc2ccc(F)cc2)cc1N` [Retigabine 2HCl] the value was 0.27; for `C=CN1CCCC1=O.II` [Povidone iodine], -0.79. Take `CC(=O)OCC1=C(C(=O)O)N2C(=O)C(N)C2SC1` (centres undefined) [7-Aminocephalosporanic acid]: the “z-score of subpopulation abundance” value is -0.97.

`C=CCN1C[C@H](C(=O)N(CCCN(C)C)C(=O)NCC)C[C@@H]2c3cccc4[nH]cc(c34)C[C@H]21` [Cabergoline]: the “z-score of subpopulation abundance” value was -0.27.

`COc1ccc(C(CN(C)C)C2(O)CCCCC2)cc1` (centres undefined) [Venlafaxine]: the “z-score of subpopulation abundance” value was -0.73. For `CC[C@@]1(O)C(=O)OCc2c1cc1n(c2=O)Cc2cc3ccccc3nc2-1` [Camptothecin] the value was 1.3; for `CC(C)(O)C(Cl)(Cl)Cl` [Chlorobutanol], 0.1; for `C[C@@H]1CC[C@H]2[C@@H](C)C(=O)O[C@@H]3O[C@@]4(C)CC[C@@H]1[C@]32OO4` [Artemisinin], -4.51. Turning to `CCN1CC2(OC(=O)c3ccccc3NC(C)=O)CCC(OC)C34C1C(CC23)C1(O)CC(OC)C2CC4C1(O)C2OC` (centres undefined) [Lappaconitine], the “z-score of subpopulation abundance” value is 0.06. Consider `COc1cc2c(cc1OC)C1CC(=O)C(CC(C)C)CN1CC2` (centres undefined) [Tetrabenazine (Xenazine)], for which the “z-score of subpopulation abundance” value stood at 0.98. Regarding `CCCCCCCCCCCCCCCC[n+]1ccccc1` [Cetylpyridinium Chloride], the “z-score of subpopulation abundance” value is -6.34. For `CN1C(=O)COc2c(C(=O)NC3CN4CCC3CC4)cc(Cl)cc21` (centres undefined) [Azasetron HCl] the value was 1.59; for `C[C@H]1O[C@H](O[C@H]2[C@H](O)[C@@H](O)[C@@H](O)[C@H](O)[C@@H]2O)[C@@H](N)C[C@@H]1NC(=N)C(=O)O` [Kasugamycin hydrochloride], -0.97. For the compound `CN1c2ccccc2C(NCCCCCCC(=O)O)c2ccc(Cl)cc2S1(=O)=O` (centres undefined) [Tianeptine sodium], the “z-score of subpopulation abundance” value amounted to 0.9. The value for `C=CC[C@]1(O)CC[C@H]2[C@@H]3CCC4=CC(=O)CCC4=C3C=C[C@@]21C` [Altrenogest] was 0.62. Take `CC(NC(C)(C)C)C(=O)c1cccc(Cl)c1` (centres undefined) [Amfebutamone (Bupropion) HCl]: the “z-score of subpopulation abundance” value was 0.97.

With `Cn1cc(C2=C(c3cn(C4CCN(Cc5ccccn5)CC4)c4ccccc34)C(=O)NC2=O)c2ccccc21`, the “z-score of subpopulation abundance” value is -1.26. `O=[N+]([O-])C(Br)(CO)CO` [Bronopol]: the “z-score of subpopulation abundance” value is 0.51. The value for `N[C@@H]1C[C@H]1c1ccccc1` [Tranylcypromine (2-PCPA) HCl] was -0.13; that for `CC1(C)SC2C(N)C(=O)N2C1C(=O)O` (centres undefined) [6-Aminopenicillanic acid] was 0.22.

Consider `CN(C)[C@@H]1C(=O)C(C(N)=O)=C(O)[C@@]2(O)C(=O)C3=C(O)c4c(O)ccc(Cl)c4[C@@](C)(O)[C@H]3C[C@@H]12` [Chlortetracycline HCl], for which the “z-score of subpopulation abundance” value worked out at 0.04. With `O=c1cccc2n1C[C@@H]1CNC[C@H]2C1` [Cytisine], the “z-score of subpopulation abundance” value was -0.43.

Regarding `CN[C@@H]1[C@@H](O)[C@@H](O[C@@H]2[C@@H](O)[C@H](O[C@H]3O[C@H]([C@@H](C)O)[C@@H](O)[C@H](O)[C@H]3N)[C@@H](N)C[C@H]2N)OC[C@]1(C)O` [Geneticin (G418 Sulfate)], the “z-score of subpopulation abundance” value is -0.27. For `CC[C@@H](C(N)=O)N1CCCC1=O` [Levetiracetam] the value was 0.08; for `O=C(O[C@H]1C[N+]2(CCCOc3ccccc3)CCC1CC2)C(O)(c1cccs1)c1cccs1` [Aclidinium Bromide], 0.23.

For the origin of these results see the supplement of paper PMC8975748.
